Source: PubChem
PTHR1 ag: activates the human parathyroid hormone receptor PTHR1 | HEK293 GP2 PTHR1 cells, GloSensor cAMP luminescence, 1 h | 0.075% of 410,000 active | Potency, µM (doses to about 115 µM), inactives show at the top dose activation, hits mostly activators | Q03431 | AID 743266; also: potency is read from the fitted curve at half-maximal effect; nearly all actives have a fitted effect of over 55% in size
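HEK-293-derived GP2 cells expressing PTHR1 and a GloSensor cAMP reporter, 3,000/well, plated overnight, given luciferin plus IBMX (each 0.5 mM as added) for 1 h at 37 °C, then compound for 1 h at 37 °C. Luminescence was read after 15 min at room temperature.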
TSHR antag: blocks TSH signaling through the human TSH receptor. TSHR-expressing cells, TSH-stimulated cAMP HTRF, 2 h; active compounds read low. activity change, negative = inhibition, % at 11.5 µM. 0.2% of 330,000 active. AID 504810;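 active = activity change below a set negative limit, meaning inhibition stronger than a set level, cut at about -70% in these data; inconclusive = activity change between two set negative limits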; also: % is scaled to controls: 0 for no effect and ±100 for the full control effect
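Cell-based HTRF cAMP assay; TSHR cells + compound, TSH EC80 (4nM final), 2 h, 37 deg C. Lysis with anti-cAMP cryptate and cAMP-d2, 30 min RT, read 665/620 nm.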
GLP1R ag: agonists of human GLP-1 receptor | P43220 | HEK293 GLP-1R CRE-luciferase, luminescence, 4-6 h; cells express a hypersensitive GLP-1R form | Potency, µM (doses to about 45.6 µM), for the others: at the highest dose activation, actives largely listed as activators | 0.007% of 380,000 active | AID 624172; also: potency is read from the fitted curve at half-maximal effect; % of control where 0% means no effect
Target sequence (P43220 whole entry, looked up): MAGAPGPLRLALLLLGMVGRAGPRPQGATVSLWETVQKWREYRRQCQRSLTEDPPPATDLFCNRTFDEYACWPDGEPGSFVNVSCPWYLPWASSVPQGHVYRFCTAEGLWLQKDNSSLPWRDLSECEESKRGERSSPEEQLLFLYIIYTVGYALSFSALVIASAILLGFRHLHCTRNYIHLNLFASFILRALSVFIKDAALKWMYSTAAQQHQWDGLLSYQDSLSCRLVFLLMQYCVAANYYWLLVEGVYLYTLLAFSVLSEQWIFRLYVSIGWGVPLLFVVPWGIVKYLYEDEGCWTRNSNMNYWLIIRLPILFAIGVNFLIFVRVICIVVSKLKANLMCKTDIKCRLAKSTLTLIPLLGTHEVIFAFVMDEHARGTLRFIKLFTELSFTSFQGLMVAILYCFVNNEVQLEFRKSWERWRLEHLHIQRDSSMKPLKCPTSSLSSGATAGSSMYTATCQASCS
GLP-1R inv ag: GLP-1 receptor (human) inverse agonism; HEK293 GLP-1R CRE-luciferase, luminescence, 24 h; GLP-1R form is constitutively active; 1.6% of 410,000 active; Potency, µM (doses to about 38.3 µM), for inactives: at the highest dose activity change, negative = inhibition, usual class: inhibitors; P43220; AID 624417; also: potency is read from the fitted curve at half-maximal effect; % is scaled to controls: 0 for no effect and ±100 for the full control effect; nearly all actives have a fitted effect of over 55% in size
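Stable HEK293 clone (constitutively active GLP-1R + cAMP-response luciferase); 200 cells/uL plated, 12 h pre-culture, compound 24 hr, 37 deg C/5% CO2; detection reagent 12 min RT; luminescence.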
HEK293 tox: cytotoxicity in counter-screen for GLP-1R inverse agonists; HEK293 cAMP-luciferase reporter cells, luminescence, 24 h; 0.13% of 410,000 active; Potency, µM (top dose mostly 38.3 µM), without a hit: top-dose activity change, negative = inhibition, actives largely listed as inhibitors;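 also: loss of luciferase light is scored as toxicity; potency is read from the fitted curve at half-maximal effect; % is scaled to controls: 0 for no effect and ±100 for the full control effect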
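MLSMR compounds, 24 hr on cells at 37 deg C/5% CO2; luminescence after luciferase reagent (12 min RT). Inhibition counted as the undesired cytotoxic outcome.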
* = called active by the depositor; i = inactive; ? = inconclusive; nt = no result given; [ ] = remark or other dose. A selection: hits, their analogues and other compounds. The true share with any hit is near 1.8%. Unless noted, calls follow the shape of the dose curve; as a rule, active = well fitted curve in the direction sought with a large enough effect; inconclusive = small, poorly fitted or top-dose-only effect, or another doubt; inactive = no such curve, though single readings can be large; an effect the other way counts as inactive or inconclusive.

SMILES | PTHR1 ag | TSHR antag | GLP1R ag | GLP-1R inv ag | HEK293 tox
NC1=C(Br)C(=O)c2ncccc2C1=O | -22% | nt | -12% | 3.2µM* | 4µM*
CC(Oc1ccccc1)C(=O)Nc1ccc(C(=O)OCc2cc(=O)n3nc(C4CC4)sc3n2)cc1 (centres undefined) | -91% | nt | nt | ? | -5%
CCOP(=S)(OCC)Oc1cc(C)oc(=O)c1 | 0% | -70* | 2% | -5% | 6%
O=C(NCCc1ccccc1)c1ccc2nccnc2c1 | -25% | -10 | 4% | 5µM* | -19%
Cc1ccc(-n2nc3c(=O)n(CC(=O)NCC(C)c4ccccc4)nc(C)c3c2C)cc1 (centres undefined) | -28% | nt | nt | ? | 4%
C[C@@H]1C[C@H]2OC(=O)C3(CO3)[C@H]2[C@H](O)[C@]2(C)C(=O)C3OC3[C@@H]12 (some centres undefined) | nt | 24 | nt | nt | nt
Cc1ccc(-c2n[nH]c3c2C(c2cccs2)N(c2ccc(Cl)cc2)C3=O)cc1 (centres undefined) | -61% | nt | -13% | 7.9µM* | ?
CC[C@H](O)C(C[C@H](C)N(C)C)(c1ccccc1)c1ccccc1 | nt | nt | 8%[96 µM] | nt | nt
COc1ccc(C(=O)NC(=S)Nc2cccc(S(=O)(=O)N3CCOCC3)c2)cc1 | -24% | -6 | 11% | ? | ?
CC[n+]1c(-c2ccccc2)c2cc(N)ccc2c2ccc(N)cc21 | i | nt | -30% | 5.6µM* | ?
CC1=C(N2CC2)C(=O)C(CO)=C(N2CC2)C1=O | i | nt | -37% | ? | 0.79µM*
COC(=O)C1=C(c2ccc(-c3ccccc3)c(F)c2)C[C@@H]2CC[C@H]1N2C(=O)NCCNC(C)=O | i | -11 | -1% | 19% | -4%
COc1ccc(OC)c(C[C@H](C)N)c1 | nt | nt | -4%[110 µM] | nt | nt
CCCCCCN1C[C@@H](n2cc(C3CC3)nn2)[C@H](O)C[C@@H]1c1ccc(C)cc1 | i | nt | 1% | 4µM* | ?
O=c1c2ccccc2nc(-c2ccccc2Cl)n1-c1cccc(O)c1 | i | -4 | -1% | 0.89µM* | -5%
C=C1C(=O)O[C@@H]2C[C@@H](C)[C@@H]3C=CC(=O)[C@@]3(C)[C@@H](OC(C)=O)[C@H]12 | -49% | 7 | -23% | 4.5µM* | ?
COc1cccc(/C=N/NC(N)=S)c1OCc1ccccc1Cl | 0% | -6 | 10% | 11µM* | ?
Cc1ccc(C(=O)Nc2nc3ccccc3n2CCN2CCCC2)cc1 | i | 0 | -19% | ? | ?
CCc1ccc(CNC(=O)c2ccc3c(c2)N=C(C)c2cc(C)ccc2S3)cc1 | -48% | nt | -2% | ? | -46%
CC1CCC(C(C)C)C(OCC(O)CN2CCCC(C)C2)C1 (centres undefined) | 4% | -9 | -2% | 8.9µM* | ?
CCC(=O)OC1[C@@H](N2CCCCC2)C[C@H]2[C@@H]3CC[C@H]4C[C@H](OC(C)=O)[C@@H](N5CCCCC5)C[C@]4(C)[C@H]3CC[C@]12C (some centres undefined) | nt | nt | 0% | nt | nt
COc1ccccc1CNCC(=O)Nc1cc(S(=O)(=O)N2CCCCC2)ccc1C | -17% | 22 | 3% | ? | 3%
CCOC(=O)C1CCCN(S(=O)(=O)c2ccc3c4c(cccc24)C(=O)N3CC)C1 (centres undefined) | -33% | -44 | 22% | 12% | 137%
CC(C)Cn1cnc2c(c(-c3ccccc3)c(-c3ccccc3)n2Cc2ccco2)c1=N | i | -8 | -7% | 3.2µM* | ?
CCC(CC)c1nnc(NC(=O)CC(C)c2ccccc2)s1 (centres undefined) | -1% | -5 | -1% | 10µM* | -10%
SMILES | PTHR1 ag | TSHR antag | GLP1R ag | GLP-1R inv ag | HEK293 tox
Cc1c(Cl)cccc1NC(=O)c1oc2ccc(S(=O)(=O)N3CCC4(CC3)OCCO4)cc2c1C | i | nt | nt | ? | -14%
O=C(Nc1cc(Sc2nc3ccccc3s2)cc([N+](=O)[O-])c1)c1ccccc1 | -35% | -24 | -4% | ? | ?
Cc1nnc(N2CCC(C(=O)NCc3ccc(N(C)C)cc3)CC2)c2nn(-c3ccccc3)c(C)c12 | ? | nt | nt | -8% | 10%
CCOC(=O)C1=C(Cn2cnc3ccccc32)NC(=O)NC1c1cc(C)ccc1C (centres undefined) | i | 2 | -6% | ? | 11µM*
CCCCCSc1cc(OC)c(CCNC)cc1OC | -3% | 2 | -7% | 4µM* | ?
CNCCCN1c2ccccc2CCc2ccccc21 | i | -3 | -2% | 4µM* | -10%
Cc1ccc(-c2c(C)n3c4c(=O)n(C)c(=O)n(C)c4nc3n2CCO)cc1 | -50% | nt | nt | -26% | 2%
COC(=O)C1(C(=O)OC)C[C@H](c2ccc(OC)cc2)N(Cc2ccccc2OC)[C@@H]1c1cccs1 | -14% | nt | nt | 10µM* | 1%
Cc1ccc(C(=O)Nc2nc3ccccc3[nH]2)cc1 | -41% | -6 | -6% | 1.3µM* | -13%
O=c1c2ccccc2nc(-c2cccs2)n1-c1ccccc1 | i | 12 | 12% | 2µM* | 0%
CCS(=O)(=O)c1ncc(Cl)c(C(=O)N(Cc2ccccc2)c2ccc(OC)cc2)n1 | i | nt | nt | ? | ?
COc1ccccc1/C=N/N=C(/N)N[N+](=O)[O-] | -9% | 15 | 14% | 6% | -12%
COc1ccccc1/C=C/C1(C(=O)NC2CCCC2)CC(=O)N1c1ccc(F)cc1 (centres undefined) | -6%[57.5 µM] | -12 | -1% | 3.5µM* | ?
O=C1C=Cc2ccccc2C1=O | nt | -9 | nt | nt | nt
CCc1cc(-c2nnn(CCC3COCCO3)c2CC)cc(CC)c1-c1cn(Cc2ccc3ccccc3c2)nn1 (centres undefined) | -64% | nt | 10% | ? | 4%
Cc1ccc(N2C(=O)c3[nH]nc(-c4ccc(Cl)cc4)c3C2c2ccc(F)cc2)cc1 (centres undefined) | -18% | nt | -6% | ? | ?
COC(=O)C1=C(c2ccc(-c3ccccc3)c(F)c2)C[C@@H]2CC[C@H]1N2C(=O)NCCc1ccccc1 | -8% | -71* | 0% | ? | -8%
COc1ccc(OC)c(NC(=O)c2nc(S(=O)(=O)Cc3ccc(F)cc3)ncc2Cl)c1 | i | nt | nt | ? | ?
O=C(CCl)Nc1cc(SCC(O)CO)cc([N+](=O)[O-])c1 (centres undefined) | -46% | -11 | 8% | ? | 4µM*
NCCc1c[nH]c2ccccc12 | -4% | -11 | 9% | -6% | 0%
COc1nn(CSP(=S)(OC)OC)c(=O)s1 | nt | nt | -5%[96 µM] | nt | nt
Cc1ccc(Cl)cc1N1CCN(C(=O)C2CCN(S(=O)(=O)c3ccc4c(c3)oc(=O)n4C)CC2)CC1 | i | nt | nt | ? | 2%
